# From PubChem BioAssay (NCI)
# The panel holds about 83,000 compounds, 20% with a hit somewhere; the sample as a whole holds those more often.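 The endpoint reported here, percent growth, reads 100 for growth as untreated, 0 for no net growth and -100 for all cells dead.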 The source made the active and inactive calls. The calls were made as follows: active = growth percent below 10; inactive = the rest.
# Test system: HL-60(TB) leukemia
# Test: NCI-60 one-dose screen, 48 h (100 = growth as untreated, 0 = no growth, -100 = all killed)
# Details: 10 µM unless noted
row,Compound,growth
1,CCC(C)C1NC(=O)C(CCCCN)NC(=O)C(CCCCN)NC(=O)C(CC(C)C)NC(=O)C(CCCCN)NC(=O)C(C(C)CC)NC(=O)C(C(C)C)NC(=O)C(C(C)CC)NC(=O)C(CCCCN)NC(=O)C(CCCCN)NC(=O)C(C)NC(=O)C(CCCCN)NC(=O)C(CC(C)C)NC1=O (stereo not given),-35.2% (active)
2,C=C1C(=O)O[C@H]2[C@H]1CC/C(CNC(=O)/C=C/c1ccccc1F)=C\CC[C@@]1(C)O[C@@H]21,-31.9% (active)
3,C#CCOc1c(OC)cc(C(=O)/C(C)=C/c2cccc(N=[N+]=[N-])c2)cc1OC,1.17% (active)
4,CC(=O)O[C@@H]1/C=C/C(=O)N[C@@H](C)CCC/C=C/[C@@H]2CCC[C@H]21,99.8% (inactive)
5,Cn1nc(-c2ccc(Cl)cc2)nc2c(=O)n(C)c(=O)nc1-2,-43.2% (active)
6,COC(=O)/C=C1\SC(=Nc2ccc(F)cc2)N(CCc2c[nH]c3ccccc23)C1=O,73.7% (inactive)
7,C=C(Cl)C(=NC(C)(C)C)Nc1ccccc1C,43.3% (inactive)
8,C=C1CC/C=C(\C)C(=O)C[C@@H]2[C@@H]1CC2(C)C,105% (inactive)
9,O=C(CCl)N(c1ccccc1)c1ccccc1,101% (inactive)
10,CCOC(=O)c1c2c(c(C)n1Cc1ccccc1)-c1nc(N)ncc1CC2,96.2% (inactive)
11,CCNc1nnc(COc2ccc(CNC(=O)CCCC/C=C/C(C)C)cc2OC)o1,98.4% (inactive)
12,COc1cc(/C=C/c2cc(/C=C/c3ccc(O)c(OC)c3)n(C(=O)Nc3ccccc3Cl)n2)ccc1O,-24.3% (active)
13,COc1cc2c(cc1OCCCN1CCN(C(=S)SCCC(C#N)(c3ccccc3)c3ccccc3)CC1)N=C[C@@H]1CCCN1C2=O,0.178% (active)
14,COC1OC(C(O)C(O)CO)C(O)C(O)C1O (stereo not given),108% (inactive)
15,CC(C)(C)n1cc(-c2ccnc(NCCCNS(=O)(=O)c3ccc(C(F)(F)F)cc3)c2)c(-c2cccc(O)c2)n1,-24.5% (active)
16,C(#Cc1ccccc1C#Cc1ccccn1)c1ccc(OCCCCCCOc2ccc(C#Cc3ccccc3C#Cc3ccccn3)cc2)cc1,14.3% (inactive)
17,CCN(CC)CC(O)c1cc(-c2ccc(Cl)cc2)nc2c(C)c(Cl)ccc12 (stereo not given),-71.5% (active)
18,CCCCCCNC(=O)Oc1ccc(/C(=C(\C)c2ccccc2)c2ccc(OCCN3CCCCC3)cc2)cc1,31.1% (inactive)
19,O=C1CCC2=C3C4CCCCC4C(=O)C4CCCC(OC2C1)C34 (stereo not given),-17.1% (active)
20,CC(C)Cn1c2c(c(=S)[nH]c1=O)CCC2,107% (inactive)

row,Compound,growth
1,COc1ccc(-c2nc(-c3cn(C)c4ncccc34)cs2)cc1,13% [100 µM] (inactive)
2,CC(=O)/C(=C/c1ccc([N+](=O)[O-])cc1)C(=O)c1ccccc1,41.9% (inactive)
3,COc1ccc2c(c1)[nH]c(=O)c1c3cc(C)c(C)cc3cn21,-14.8% (active)
4,CC1(C)CC2=C3C=C[C@@H]4[C@@]5(C)CCC(=O)C(C)(C)[C@@H]5CC[C@@]4(C)[C@]3(C)CC[C@@]2(C(=O)O)C[C@H]1O,23% (inactive)
5,C=CCN1C(=O)c2cccc3c(N4CCOCC4)ccc(c23)C1=O,-5.15% (active)
6,CCOC(=O)/C=C/C(=O)[C@H](CC(C)C)NC(=O)[C@H](Cc1ccccc1)NC(=O)OCc1ccccc1,25.9% (inactive)
7,BrCCCOc1ccc(Oc2ccc(OCCCBr)cc2)cc1,106% (inactive)
8,O=C1C=C(Nc2ccc([N+](=O)[O-])cc2)c2ccccc2C1=O,3.59% (active)
9,Cc1ccccc1CNC(=O)C1CN(c2ccc(Cl)cc2)N(c2ccc(Cl)cc2)C1=O (stereo not given),94.7% (inactive)
10,COc1ccc(OCC(O)CN2CCN(c3ccc(Cl)cc3)CC2)cc1 (stereo not given),105% (inactive)
11,CCOC(=O)c1nn(C2CCCCO2)c2ccc(NC(=O)Cn3nnc4ccccc43)cc12 (stereo not given),98.8% (inactive)
12,CC(C)=CCC[C@](C)(O)[C@H]1CC[C@]2(C)[C@@H]1CC[C@@H]1[C@@]3(C)C/C(=C/c4ccc(Br)cc4)C(=O)C(C)(C)[C@@H]3CC[C@]12C,92.9% (inactive)
13,O=C(CSc1ccc2nnc(-c3cccc(F)c3)n2n1)Nc1ccc2c(c1)OCO2,78.9% (inactive)
14,CCOC(=O)c1cc(-c2ccccc2)nc(N)n1,101% (inactive)
15,CN(C)CCCC1(c2ccc(F)cc2)OCc2cc(-c3ccc(C(F)(F)F)nc3)ccc21 (stereo not given),43.1% (inactive)
16,CC1=CC(=O)c2ccccc2C1=O,106% (inactive)
17,NCCNc1nc2ccccc2c2c(=O)c3cccc(F)c3sc12,53% (inactive)
18,Nc1ccc(N=Nc2ccc(S(=O)(=O)O)cc2)c2ccccc12,62.8% (inactive)
19,CCOc1cc(\C=N/N=C(N)/C(N)=N\N=C/c2ccc(O)c(OCC)c2)ccc1O,121% (inactive)
20,COc1cnc2c(c1)C(=O)c1c-2n(CCCN2CCC(N)CC2)c(=O)c2cc([N+](=O)[O-])ccc12,44.3% (inactive)
